# Screening data (PubChem)
# Most compounds without a hit are left out; they make up all but 1.6% or so of the library.
# KCNQ2 enhance = enhances the rat KCNQ2 potassium channel. B-score at 10 µM. O88943. CHO-K1 KCNQ2, FluxOR thallium flux fluorescence; stronger effect = higher value. 310,000 tested, 0.54% active;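 active = fluorescence ratio B-score at least 3 SD of library B-scores, with initial fluorescence B-score within 3 of them, cut at about 5.3 in these data; same plate scores as AID 2156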;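 note: B-score of peak minus minimum over baseline fluorescence ratio after K+ and Tl+ stimulus; positive B-score means potentiation of KCNQ2 with more thallium influx and brighter signal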
# KCNQ2 block = KCNQ2 (rat) channel inhibition; 310,000 tested, 1.1% active; O88943; B-score at 10 µM; CHO-K1 KCNQ2, FluxOR thallium flux, 20 min; stronger effect = lower value;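 active = fluorescence ratio B-score at most minus 3 library SDs, with starting brightness B-score within 2 library SDs, cut at about -5.5 in these data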
# Active calls of the source: *; i = inactive; / = no result given.
SMILES,KCNQ2 enhance,KCNQ2 block
CC(=O)Nc1cccc(C(=O)OC(C)C(=O)NCc2ccc3c(c2)OCO3)c1 (configuration not stated),0.22,i
O=C(CSc1nnc(Cc2ccccc2)n1Cc1ccco1)NC12CC3CC(CC(C3)C1)C2,-7.71,-7.71*
S=C(Nc1ccccc1)Nc1ccccc1-n1cccc1,/,i
Cc1cc2c(c(=O)o1)C(c1ccc([N+](=O)[O-])o1)C(C#N)=C(N)O2 (configuration not stated),7.7*,i
O=C(CCCN1CCC(C(=O)c2ccc(F)cc2)CC1)c1ccc(F)cc1,/,i
O=C(CSCc1ccc(Cl)cc1)NCCSCc1ccco1,-6.39,-6.39*
CN(C(=O)COC(=O)CNC(=O)CNC(=O)c1ccc(Cl)cc1Cl)c1ccccc1,1.26,i
COc1cc(C(=O)Nc2ccc(-n3cnnn3)c(C)c2)cc(OC)c1OC,1.32,i
COC(=O)C[C@H]1c2cc(C(F)(F)F)ccc2S(=O)(=O)N1C(C)(C)C,/,i
Cc1cccc(C(=O)Nc2nnc(C3=COCCO3)o2)c1,17.6*,i
c1ccc(Nc2nc(NCc3ccco3)c3ccccc3n2)cc1,/,i
COc1cc(CNCc2ccccc2)cc(Cl)c1OC,0.24,i
O=C(CNC(=O)c1nc[nH]c1C(=O)N1CCNCC1)OCc1ccccc1,0.18,i
Cc1ccc(OCCN2CCN(c3ncnc4sc(C)c(C)c34)CC2)cc1,/,i
Cc1ccc(S(=O)(=O)N2CCN(c3nc4ccccc4nc3-n3nc(C)cc3C)CC2)cc1,-6.03,-6.03*
O=C(NCc1ccccc1)c1c(O)c2ccccc2[nH]c1=O,0.63,i
CCc1ccc(Nc2cc(C)nc3ncnn23)cc1,1.43,i
OCCN1CCN(CC(O)COc2ccc(C34CC5CC(CC(C5)C3)C4)cc2)CC1 (configuration not stated),-7.08,-7.08*
Cc1cc(C)nc(OC(C(=O)O)C(OCc2ccccc2)(c2ccccc2)c2ccccc2)n1 (configuration not stated),0.82,i
O=C(N/N=C/c1ccccn1)c1cc(-c2ccc(Br)cc2)nc2ccccc12,4.84,i
Cc1ccc(O)c(C(=O)c2cc(C(=O)NCCc3ccccc3)c(=O)n(CCc3ccccc3)c2)c1,-7.09,-7.09*
CC(C)(C)n1nnnc1C(c1ccc(Cl)cc1)N(Cc1cccnc1)Cc1ccco1 (configuration not stated),-6.18,-6.18*
Cc1[nH]c2ccc(F)cc2c1CCN(Cc1cccnc1)C(=S)Nc1ccc(F)cc1,/,i
O=C(Nc1ccc2c(c1)OCO2)C(c1ccccc1)N1CCCCC1 (configuration not stated),/,i
O=C(Nc1ccccc1)O[C@@H]1C[C@H]2CCC(=O)N3CC[C@@H](C1)[C@@H]23,1.05,i
SMILES,KCNQ2 enhance,KCNQ2 block
CCOC(=O)c1cc(-c2ccc([N+](=O)[O-])cc2)nc2c1c(=O)[nH]c(=O)n2Cc1ccccc1,0.02,i
O=C(NC(=S)Nc1ccccc1)c1ccc(-c2ccccc2)cc1,0.29,i
O=c1[nH]cnc2scc(-c3ccc(Br)cc3)c12,0.84,i
CN(C(=O)CC(NC(=O)c1ccccc1Cl)c1ccccc1)c1ccccc1 (configuration not stated),-5.66,-5.66*
CN(C)c1ncc([N+](=O)[O-])cc1C(F)(F)F,3.24,i
Cc1cc(C)c2c(C)c(C(=O)NCc3ccncc3)oc2c1,1.13,i
COc1cc(-c2nc(CCNC(=O)c3ccco3)cs2)cc(OC)c1OC,/,i
CC(C)(C)c1csc(CS(=O)(=O)c2ccccn2)n1,0.21,i
O=c1c2c3nc4ccccc4nc3n(/N=C/c3ccco3)c2ncn1CCC1=CCCCC1,-6.62,-6.62*
CN(Cc1ccccc1)C(NC(=O)c1ccccc1)C(Cl)(Cl)Cl (configuration not stated),-5.85,-5.85*
Cn1c(Cn2nnc3ccccc32)nnc1SCC(=O)NCc1ccc2c(c1)OCO2,0.11,i
CCOC(=O)CSc1nnc(-c2ccco2)n1-c1ccccc1,/,i
CC(C)N1CC(C(=O)Nc2nc3ccccc3s2)CC1=O (configuration not stated),0.23,i
Cc1c(C(=O)O)oc2ccc(S(=O)(=O)N3CCCC3)cc12,/,i
O=C(NCCCN1CCOCC1)c1cc(-c2ccc3c(c2)OCO3)nc2ccccc12,/,i
CCc1nc(N2CCC(C)CC2)c2oc3ccccc3c2n1,-5.87,-5.87*
O=C(C(Cc1ccccc1)n1cccc1)N1CCN(Cc2ccccc2)CC1 (configuration not stated),/,i
O=C(CSc1nnc(COc2cccc3ccccc23)o1)N1c2ccccc2CCc2ccccc21,-8.4,-8.4*
O=C(c1sc2ccccc2c1Cl)N1CCN(c2ccccc2F)CC1,/,i
O=C(c1cccs1)c1no[n+]([O-])c1C(=O)c1cccs1,-14.2,-14.2*
Cc1cc(C)c2[nH]c(=O)c(C(c3nnnn3CC3CCCO3)N3CCC(C)CC3)cc2c1 (configuration not stated),/,i
Cc1ccc(O)c(C2=NNC(c3ccc(Cl)cc3)C2)c1 (configuration not stated),/,i
CC(C)C(OC(=O)CCC(=O)Nc1nccs1)C(=O)NC1CCCCC1 (configuration not stated),/,i
Cc1cc(C(=O)c2ccccc2)c(NC(=O)CCl)s1,/,i
CCOC(=O)/C(C(=Nc1ccccc1)Nc1ccccc1)=C(\C)O,/,i
SMILES,KCNQ2 enhance,KCNQ2 block
CCc1cc(SC#N)cc(C)c1NC(=O)CCl,10.9*,i
CCOc1ccc(NC(=O)CN2C(=O)C(C)SC(C)C2=O)cc1 (configuration not stated),0.67,i
CCOC(=O)C1CCN(Cc2cccc(Oc3ccc(Cl)cc3)c2)CC1,/,i
CSc1ccc(CN(C)C(=O)C(Cc2ccccc2)NC(=O)c2ccccc2)cc1 (configuration not stated),-5.54,-5.54*
Cc1oc(-c2cccc(F)c2)nc1CN1CCCCC1CCc1ccccn1 (configuration not stated),0.93,i
O=C1COc2ccc(N3C(=O)c4ccccc4C3=O)cc2N1,1.82,i
COc1ccc(C(=O)c2ccc(N(C)C)cc2)c(OC)c1,/,i
CCN1CCN(c2nc(C)c3c(n2)CC(C)CC3=O)CC1 (configuration not stated),0.57,i
Cc1c(Cl)cccc1NC(=O)CSc1ncnc2c1cnn2CCc1ccccc1,/,i
Cc1nc2[nH]onc2c2nccc(=O)c12,0.39,i
CCOC(=O)c1ccccc1NC(=O)CSc1nc(N)cc(N)n1,0.26,i
COc1ccc(C(=O)Nc2scc(-c3ccc(Cl)cc3Cl)c2C(N)=O)cc1,/,i
COc1ccc(/C=C(/C(=O)Nc2ccccc2C(=O)N2CCCC2)c2ccccc2)cc1,-6.61,-6.61*
CCOC(=O)N1C(=O)[C@](CC)(c2ccccc2)N1C(=O)OCC,0.2,i
COc1cc2ccccc2cc1C(=O)Nc1sc2c(c1C(N)=O)CCN(C(C)C)C2,-5.88,-5.88*
Cc1cc(-c2ccccc2)nc2cc(C(=O)N(Cc3ccccc3)Cc3ccccc3)nn12,-7.24,-7.24*
Cc1nc(C/C(=N\N)c2ccc(O)cc2O)cs1,/,i
COC(=O)c1ccc2c(=O)n(CCN3CCOCC3)c(SCC(=O)Nc3ccc(OC)cc3OC)nc2c1,/,i
